The text below walks through data of PubChem BioAssay.

The subject of test [1] is TRPC4 beta (transient receptor potential cation channel C4), mouse. Description: activators of mouse TRPC4 channel, confirmation, cell-based, Fluo4 calcium, HEK293 TRPC4beta/mu-opioid, duplicates, 10 µM (AID 2426). The note with it: Fluo4 calcium fluorescence, at 10 µM; stronger effect = higher value.
For test [2], the system named is transient receptor potential cation channel C4 beta (TRPC4), mouse. Description: activators of mouse TRPC4 channel, confirmation, cell-based, second round, Fluo4, HEK293 TRPC4beta/mu-opioid, 1 µM (AID 2461;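 active = primary screen active and over 50% activation in each of two duplicate runs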). The note with it: Fluo4 calcium fluorescence, at 1 µM; stronger effect = higher value.
In test [3] the test system is TRPC4 (transient receptor potential cation channel C4 beta), mouse. Description: positive allosteric modulators of mouse TRPC4, confirmation, cell-based, second round, Fluo-4, HEK293 TRPC4beta/mu-opioid, 1 µM (AID 2554;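 active = primary screen hit whose fluorescence ratio, in both repeats, exceeds the weak agonist control mean by 3 SD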). As to conditions: DAMGO EC20, Fluo-4 calcium flux, at 1 µM; stronger effect = higher value.
The test system of test [4] is TRPC4 beta (transient receptor potential cation channel C4), mouse. Put plainly: positive allosteric modulators of mouse TRPC4, confirmation, cell-based, Fluo-4, HEK293 TRPC4beta/mu-opioid (AID 2555;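 active = primary screen hit whose calcium fluorescence ratio, in both repeats, exceeds the weak agonist control mean by 3 SD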). As to conditions: DAMGO EC20, Fluo-4 calcium flux, at 10 µM; stronger effect = higher value.
Test [5] addresses Short transient receptor potential channel 4 (Mus musculus) (UniProt Q9QUQ5). Description: inhibitors of mouse TRPC4 channel, confirmation, cell-based, Fluo4, HEK293 TRPC4beta/mu-opioid (AID 2636;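 active = calcium signal cut by more than 3 SD below the full-agonist control yet still positive, in both repeats and the earlier primary screen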). The note with it: DAMGO, Fluo4 calcium flux, at 10 µM; stronger effect = higher value.
For test [6] the target is unchanged. Put plainly: inhibitors of mouse TRPC4 channel, confirmation, cell-based, second round, Fluo4, HEK293 TRPC4beta/mu-opioid, 1 µM (AID 2637;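 active = calcium signal ratio cut to more than 3 SD under the fully stimulated control mean yet still positive, in both repeats and the primary screen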). As to conditions: Fluo4 calcium flux, DAMGO, at 1 µM; stronger effect = higher value.
The target is the same in test [7]. Description: mouse TRPC4 channel activators, dose response, cell-based, HEK293 TRPC4/mu-opioid, Fluo-4 calcium (AID 434937;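 active = primary screen activator hit with a dose response curve and TRPC4 channel activation at any tested dose; inactive = no activation, no dose response, or not a primary hit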).
Test [8] shares this target. Description: TRPC4 positive allosteric modulators, dose response, cell-based, HEK293 TRPC4/mu-opioid, Fluo-4 calcium, EC20 DAMGO (AID 434941;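 active = earlier screen potentiator hit that boosts the TRPC4 ion channel at some dose, with a dose response; inactive = no potentiation, no dose response, or not a prior hit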;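 note: calcium entry triggered by an EC20 dose of DAMGO at the co-expressed mu-opioid receptor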).
Test [9] shares this target. Description: mouse TRPC4 channel inhibitors, dose response, cell-based, HEK293 TRPC4/mu-opioid, Fluo-4 calcium (AID 434942;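 active = primary screen inhibitor hit that blocks the TRPC4 channel at some tested dose, yielding a dose curve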).
The target of test [10] is Short transient receptor potential channel 6 (Mus musculus) (UniProt Q61143). Description: inhibition of mouse TRPC6 channel, confirmation, selectivity assay for TRPC4 inhibitor project, cell-based, HEK293, membrane potential dye, duplicate (AID 434948;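 active = active in primary screen and both duplicates, each dropping signal beyond three positive-control SD with fluorescence still positive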). As to conditions: HEK293 TRPC6, membrane potential dye fluorescence, at 10 µM, stimulated with maximal-effect acetylcholine; stronger effect = higher value.

The target is the same in test [11]. Description: activation of mouse TRPC6 channel, confirmation, selectivity assay for TRPC4 activator project, cell-based, HEK293, membrane potential dye, duplicate (AID 434950;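 active = membrane potential signal rise above negative control mean plus 3 SD in both duplicates, also active in the earlier TRPC4 screen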). As to conditions: HEK293 TRPC6, membrane potential fluorescence, at 10 µM; stronger effect = higher value.
For test [12] the target is unchanged. Description: TRPC6 potentiation by TRPC4 potentiator hits, confirmation, selectivity assay for TRPC4 potentiator project, HEK293 cells, membrane potential dye, duplicate (AID 434952;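 active = compound raising the membrane signal above positive-control mean plus 3 SD in both repeats, and a primary screen hit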). As to conditions: HEK293 TRPC6, membrane potential dye fluorescence, at 10 µM, maximal acetylcholine added after compound; stronger effect = higher value.
Test [13] concerns the target Short transient receptor potential channel 4 (Mus musculus) (UniProt Q9QUQ5). Put plainly: calcium flux activators in TRPC4/5HT1a cells, counter-screen for TRPC4 activator project, cell-based, second counter screen, HEK293 TRPC4/5HT1a, Fluo-4 (AID 434977;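 active = calcium signal rise above buffer-control mean plus 5 SD in both duplicates, and also a hit in the primary screen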). As to conditions: Fluo-4 calcium flux, at 10 µM; stronger effect = higher value.
The nature of test [14]: calcium flux inhibitors in TRPC4/5HT1a cells, confirmation, counter-screen for TRPC4 inhibitor project, cell-based, second counter screen, HEK293 TRPC4/5HT1a, Fluo-4 (AID 434978;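 active = primary screen active whose calcium signal fell more than 3 SD beyond the full-serotonin control mean in both duplicate plates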;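 for outcome: serotonin given first at submaximal then at maximal dose after compound preincubation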). The note with it: Fluo-4 calcium flux, at 10 µM, serotonin added to trigger calcium flux; stronger effect = higher value.
For test [15], the system named is TRPC4 (mouse), co-expressed with 5HT1a in HEK293. Put plainly: calcium flux potentiators in TRPC4/5HT1a cells, confirmation, counter-screen for TRPC4 potentiator project, cell-based, second counter screen, HEK293 TRPC4/5HT1a, Fluo-4 (AID 434979;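 active = signal rise over 3 SD above mean of control wells given weak agonist, in both repeats and first screen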). The note with it: Fluo-4 calcium flux, at 10 µM, serotonin added at its EC20 dose; stronger effect = higher value.
A short description of test [16]: calcium flux activation in mu-opioid HEK293 cells, confirmation, counter-screen for TRPC4 activator project, cell-based, HEK293 mu-opioid receptor line (AID 449723;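 active = hit in primary screen, with calcium signal over 5 SD above buffer well mean in both duplicates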;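 note: counter screen cells carry the mu-opioid receptor alone and lack TRPC4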). The note with it: Fluo-4 calcium fluorescence, at 10 µM; stronger effect = higher value.
A short description of test [17]: calcium flux enhancement in mu-opioid HEK293 cells, confirmation, counter-screen for TRPC4 allosteric potentiator project, cell-based, HEK293 mu-opioid receptor line (AID 449724;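 active = calcium signal rise more than 3 SD above the low-dose agonist control mean, in both duplicate plates and the primary screen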;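 note: HEK293 cells carrying mu-opioid receptor only with no TRPC4 channel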). The note with it: Fluo-4 calcium flux, at 10 µM, compound added before EC20 DAMGO stimulus; stronger effect = higher value.

For some of these results: Results with a measured potency or affinity are listed apart. Active and inactive are the calls of the source.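 Rule for the calls, unless noted: active = fluorescence ratio normalized to control raised more than 50% in primary screen plus both repeat runs; inactive = the rest.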

Chain of Short transient receptor potential channel 4 (Mus musculus) (Q9QUQ5 whole entry, looked up): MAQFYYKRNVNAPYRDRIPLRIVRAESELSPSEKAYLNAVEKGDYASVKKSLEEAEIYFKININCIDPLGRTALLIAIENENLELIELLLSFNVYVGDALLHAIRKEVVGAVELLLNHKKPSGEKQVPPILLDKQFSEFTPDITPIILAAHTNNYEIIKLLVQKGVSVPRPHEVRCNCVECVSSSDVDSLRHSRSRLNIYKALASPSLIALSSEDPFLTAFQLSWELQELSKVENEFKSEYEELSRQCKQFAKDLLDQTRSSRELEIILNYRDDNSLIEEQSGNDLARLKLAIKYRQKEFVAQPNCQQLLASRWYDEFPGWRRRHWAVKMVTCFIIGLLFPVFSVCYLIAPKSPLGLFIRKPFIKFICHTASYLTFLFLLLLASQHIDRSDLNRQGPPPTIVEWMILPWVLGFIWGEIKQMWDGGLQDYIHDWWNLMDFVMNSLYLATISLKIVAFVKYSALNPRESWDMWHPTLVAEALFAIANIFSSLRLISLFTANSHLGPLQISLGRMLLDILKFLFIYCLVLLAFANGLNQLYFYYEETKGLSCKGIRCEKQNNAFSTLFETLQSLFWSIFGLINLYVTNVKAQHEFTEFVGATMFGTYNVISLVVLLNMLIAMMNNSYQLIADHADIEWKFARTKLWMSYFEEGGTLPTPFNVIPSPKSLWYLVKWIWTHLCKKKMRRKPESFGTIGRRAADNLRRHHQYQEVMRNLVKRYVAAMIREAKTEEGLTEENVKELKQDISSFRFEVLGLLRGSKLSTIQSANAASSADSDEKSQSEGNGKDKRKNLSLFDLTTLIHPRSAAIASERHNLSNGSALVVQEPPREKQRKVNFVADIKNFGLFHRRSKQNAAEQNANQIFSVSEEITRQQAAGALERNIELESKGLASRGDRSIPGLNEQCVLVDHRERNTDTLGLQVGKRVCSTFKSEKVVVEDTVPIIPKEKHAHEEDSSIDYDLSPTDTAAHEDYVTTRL
Chain of Short transient receptor potential channel 6 (Mus musculus) (Q61143 whole entry, looked up): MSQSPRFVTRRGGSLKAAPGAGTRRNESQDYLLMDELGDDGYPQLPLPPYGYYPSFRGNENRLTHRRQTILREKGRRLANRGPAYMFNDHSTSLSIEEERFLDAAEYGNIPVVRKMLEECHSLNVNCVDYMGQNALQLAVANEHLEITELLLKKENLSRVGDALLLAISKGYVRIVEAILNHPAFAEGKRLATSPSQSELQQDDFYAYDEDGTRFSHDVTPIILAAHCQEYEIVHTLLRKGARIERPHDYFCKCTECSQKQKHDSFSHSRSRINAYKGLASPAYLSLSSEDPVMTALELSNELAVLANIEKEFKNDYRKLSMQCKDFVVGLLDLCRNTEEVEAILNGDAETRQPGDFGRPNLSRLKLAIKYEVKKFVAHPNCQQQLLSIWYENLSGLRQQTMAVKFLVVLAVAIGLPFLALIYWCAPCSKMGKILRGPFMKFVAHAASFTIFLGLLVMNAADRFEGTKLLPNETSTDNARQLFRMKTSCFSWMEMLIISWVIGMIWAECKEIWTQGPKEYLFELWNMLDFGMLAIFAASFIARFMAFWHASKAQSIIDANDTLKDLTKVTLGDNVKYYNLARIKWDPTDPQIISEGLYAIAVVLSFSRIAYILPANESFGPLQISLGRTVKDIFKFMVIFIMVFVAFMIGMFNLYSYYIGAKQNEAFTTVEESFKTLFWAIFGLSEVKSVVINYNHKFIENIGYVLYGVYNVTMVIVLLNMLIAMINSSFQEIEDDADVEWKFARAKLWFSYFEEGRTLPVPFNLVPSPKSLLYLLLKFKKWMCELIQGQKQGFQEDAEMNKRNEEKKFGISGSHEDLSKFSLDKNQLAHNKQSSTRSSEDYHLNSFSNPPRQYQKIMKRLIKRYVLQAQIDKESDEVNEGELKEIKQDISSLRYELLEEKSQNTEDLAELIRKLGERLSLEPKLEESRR

`CCc1cc2c(SCC(=O)N(C)C3CCS(=O)(=O)C3)ncnc2s1` (stereo not drawn): the result in test [1], in test [2], in test [3], in test [5], in test [6] and in test [7] was inactive. The outcome in test [8], in [9], in test [10], in [11], in test [12] and in test [13] was inactive. Besides, the result in [14], in test [16] and in test [17] was inactive. Further, the potentiation was 35% (active) in test [4] and 42.5% (active) in test [15].

`CCOc1cccc(CN2CCCC(C(=O)c3cccc(C(F)(F)F)c3)C2)c1O` (stereo not drawn): the outcome in test [1], in test [2], in test [3], in test [4], in [6] and in [7] was inactive. For the same molecule, the result in test [8], in [9], in [10], in test [11], in test [12] and in [13] was inactive. In addition, the outcome in test [15], in test [16] and in test [17] was inactive. Moreover, the values for the inhibition in test [5] and in test [14] were 77% (active) and 42.2% (active), respectively.

On to `CCc1ccc(Nc2n[n+](-c3ccccc3)c(/C=C/c3ccccc3)s2)cc1`, for which the result in [1], in [2], in test [3], in test [5], in test [6] and in test [7] was inactive. The result in test [8], in test [9], in [10], in test [11], in test [12] and in [13] was inactive. Also, the result in [14], in [16] and in [17] was inactive. Further, the figures for the potentiation in [4] and in [15] were 14% (active) and 14.8% (active), respectively.

`CCn1c(NCc2ccco2)nc2ccccc21`: the result in test [1], in [2], in [3], in test [5], in test [6] and in test [7] was inactive. Besides, the outcome in test [8], in [9], in test [10], in test [11], in test [12] and in [13] was inactive. The result in test [14], in [16] and in test [17] was inactive. In addition, the potentiation in test [4] was 8% (active); in test [15], 12.3% (active).

Turning to `CCOC(=O)C1CCCN(C(=O)CCCn2nnnc2CN2CCOCC2)C1` (stereo not drawn), the result in [1], in [2], in [3], in [4], in [5] and in test [6] was inactive. The result in test [7], in test [8], in test [9], in test [10], in [11] and in [12] was inactive. The result in test [13], in test [14], in test [16] and in test [17] was inactive. Moreover, the potentiation in test [15] is 13.4% (active).

With `COc1ccc(OCCN(C)Cc2c(O)ccc3ccccc23)cc1`, the result in test [1], in [2], in [3], in test [4], in test [5] and in test [6] was inactive. The outcome in test [7], in test [8], in [9], in [10], in test [11] and in [12] was inactive. Moreover, the outcome in test [13], in test [14], in test [15], in test [16] and in [17] was inactive.

Regarding `O=C1Cc2ccccc2Sc2c(OCCN3CCCCC3)cccc21`, the outcome in [1], in test [2], in [3], in [4], in [5] and in [6] was inactive. Further, the result in test [7], in [8], in test [9], in test [10], in test [11] and in test [12] was inactive. In addition, the outcome in test [13], in test [14], in test [15], in test [16] and in test [17] was inactive.

`CCCCCCc1cc2cc(-c3nnc(-c4ccccc4O)o3)c(=O)oc2cc1O`: the result in test [1], in test [2], in test [3], in test [5], in test [6] and in test [7] was inactive. Also, the outcome in test [8], in test [9], in test [10], in [11], in test [12] and in test [13] was inactive. In addition, the result in [14] and in [16] was inactive. Also, the potentiation in [4] was 15% (active); in [15], 35.3% (active). The activation in test [17] is 1460% (active).

On to `NNc1ccc(Cc2ccc(Cl)cc2Cl)nn1`, for which the outcome in test [1], in [2], in [3], in [4], in test [5] and in [6] was inactive. The result in test [7], in test [8], in test [9], in test [10], in test [11] and in test [12] was inactive. The outcome in test [13], in test [14], in [16] and in test [17] was inactive. Besides, the potentiation in [15] was 15.2% (active).

Turning to `O=C(c1ccccc1)C1CCc2occc2C1=O` (stereo not drawn), the result in test [1], in test [2], in test [3], in test [4], in test [5] and in [6] was inactive. For the same molecule, the outcome in test [7], in [8], in test [9], in [10], in test [11] and in test [12] was inactive. For the same molecule, the outcome in test [13], in test [14], in test [15], in test [16] and in test [17] was inactive.

On to `CN1/C(=C\C=[N+](C)c2ccccc2)C(C)(C)c2ccccc21`, for which the result in [1], in [2], in test [3], in test [4], in [5] and in test [6] was inactive. Moreover, the outcome in test [7], in [8], in test [9], in [10], in test [11] and in [12] was inactive. Moreover, the outcome in test [13], in test [14], in test [15], in test [16] and in [17] was inactive.

For the molecule `O=C(c1coc2ccc(O)c(CN3CCOCC3)c12)C1CC1`, the outcome in test [1], in test [2], in test [3], in test [4], in test [5] and in test [6] was inactive. Moreover, the outcome in test [7], in [8], in test [9], in test [10], in test [11] and in test [12] was inactive. The result in test [13], in test [14], in test [15], in test [16] and in test [17] was inactive.

Consider `COC(=O)c1ccccc1NC(=O)c1cnn2cccnc12`, for which the outcome in [1], in test [2], in test [3], in test [5], in test [6] and in test [7] was inactive. In addition, the result in test [8], in test [9], in test [10], in test [11], in [12] and in test [13] was inactive. Also, the result in [14], in test [16] and in test [17] was inactive. For the same molecule, the potentiation was 16% (active) in [4] and 40.2% (active) in test [15].

As to `CCN1CCN(c2c(Cl)cccc2NC(=O)c2cccs2)CC1`, the result in [1], in test [2], in test [4], in test [5], in test [6] and in test [7] was inactive. The outcome in test [8], in [9], in [10], in test [11], in test [12] and in test [13] was inactive. The result in test [14], in test [16] and in test [17] was inactive. Besides, the potentiation was 14% (active) in [3] and 20.9% (active) in test [15].
